Laboratory results as given in PubChem BioAssay (Tox21).
Results filed as inconclusive are left out. Values without a mark were called inactive. The source made the active and inactive calls. Calls follow the shape of the full dose curve.

What follows are molecules tested against Beta-2 adrenergic receptor (Homo sapiens) (UniProt P07550) (assay: Adrenergic beta2 receptor (ADRB2) small molecule agonists, cell-based qHTS assay (AID 1963593)). Conditions: CHO-ADRB2 cells, cAMP HTRF, 30 min; series mostly up to 92.4 µM; activation: at the top concentration.
Chain of Beta-2 adrenergic receptor (Homo sapiens) (P07550 whole entry, looked up): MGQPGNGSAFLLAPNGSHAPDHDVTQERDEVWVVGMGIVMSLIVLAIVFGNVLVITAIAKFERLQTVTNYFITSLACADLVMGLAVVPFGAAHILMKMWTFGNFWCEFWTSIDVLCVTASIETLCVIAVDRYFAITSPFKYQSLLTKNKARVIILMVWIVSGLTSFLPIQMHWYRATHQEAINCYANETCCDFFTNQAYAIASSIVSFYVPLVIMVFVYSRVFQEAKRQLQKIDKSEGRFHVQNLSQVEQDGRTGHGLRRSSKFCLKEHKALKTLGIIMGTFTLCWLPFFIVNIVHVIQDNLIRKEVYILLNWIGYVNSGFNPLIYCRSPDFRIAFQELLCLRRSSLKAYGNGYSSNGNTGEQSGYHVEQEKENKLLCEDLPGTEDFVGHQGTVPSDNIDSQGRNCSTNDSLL
Text: National Center for Advancing Translational Sciences [NCATS]
Division of Preclinical Innovation [DPI]
U.S. Environmental Protection Agency [EPA]
National Institutes of Environmental Health Sciences [NIEHS]
National Toxicology Program [NTP]
U.S. Food and Drug Administration [FDA]
Beta adrenergic receptors (Beta-ARs) belong to the G-protein coupled receptor (GPCR) superfamily, includes three subtypes - beta1, beta2, and beta3. Beta1-AR is the predominant receptor subtype expressed in the heart, and beta2-AR is expressed in the kidney, lung, blood vessel and in the heart, and beta3 is found in the adipocytes. Beta1 and 2 ARs couple to Gs protein and elevate cyclic adenosine mono phosphate (cAMP), which activates protein kinase A and leads to the downstream signaling responsible for the physiological actions. Beta-AR agonists or antagonists are the most prescribed therapeutic agents for heart failure and asthma, and these were one of the first target receptors for the rational drug design. Tox21 10K compound library was screened using the cAMP-Gs dynamic assay (Cisbio Bioassays, Shelton, CT) to identify agonists/antagonists of the Gs-coupled human adrenergic, beta2 receptor (ADRB2) in the CHO-ADRB2 cell line (Codex BioSolutions, Inc. Gaithersburg, MD), which stably over-expresses ADRB2. The principle of cAMP-Gs dynamic assay is based on HTRF technology, which facilitates the fluorescence resonance energy transfer (FRET) between donor Europium cryptate and acceptor d2-labeled cAMP. The cAMP generated within cells competes with the red acceptor, d2-labled cAMP, for binding to the monoclonal anti-cAMP-cryptate (Europium donor). An increase in intracellular cAMP leads to the disruption of FRET signal, and the signal is inversely proportional to the cAMP concentration. Isoproterenol HCl (Sigma-Aldrich, St. Louis, MO) was used as a positive control in the screening.
Tox21 Assay Protocol Summary:
CHO-ADRB2 cells were dispensed at 1,000/well in 4uL assay medium into white/solid 1536-well plates (Greiner Bio-One North America Inc., Monroe, NC) using a Multidrop Combi dispenser (ThermoFisher Scientific, Waltham, MA). The assay plates were incubated at 37C and 5% CO2 for an overnight (18-20hr). Then positive control and test compounds dissolved in DMSO were transferred to the assay plates at 23nL using a Pintool station (Wako, San Diego, CA). Following the compound and positive control transfer, 1uL stimulation mix containing 100uM IBMX and 25uM Ro-20-1724 was added to each well of the assay plates using BioRAPTR Flying Reagent Dispenser (FRD, Beckman Coulter, Brea, CA). The assay plates were incubated at room temperature for 0.5hr. Then 2.5ul each d2-labled cAMP and anti-cAMP-cryptate solutions were added separately to each well of the assay plates using an FRD and the assay plates were incubated at room temperature for 1hr.
% is scaled to controls: 0 for no effect and ±100 for the full control effect.

Structure (SMILES) | activation | Potency
CC(=O)Nc1ncc([N+](=O)[O-])s1 | -4.38% [at 42.5 µM] | 
CC(C)(CCl)c1ccccc1 | -3.33% | 
O=C(O)c1cccc(C[C@@H]2COc3ccc(OCc4nc5cc(F)ccc5s4)cc3[C@@H]2O)c1 | 3.29% | 
CC(COC(=O)c1ccccc1)OC(=O)c1ccccc1 (stereo not given) | 2.86% | 
CCC(=O)CC | 9.54% | 
CCC(C)C1CCCCC1=O (stereo not given) | -5.18% | 
COc1ccc(N)c(OC)c1 | 14.3% | 
CCOC(=O)c1ccccc1C | 5.24% | 
Nc1ncnc2c1ncn2[C@@H]1O[C@H](COP(=O)(O)O)[C@@H](O)[C@H]1O | 7.99% [at 42.5 µM] | 
C=CC(=O)NCOCC(C)C | 6.91% | 
NC(=O)CCCCC(N)=O | -5.15% | 
CC(C)c1ccccc1O | -6.46% | 
CCCCCCCCSCCO | 14.6% | 
CC(C)COC(=O)c1ccccc1O | 0.711% | 
Cc1cn([C@H]2C[C@H](F)[C@@H](CO)O2)c(=O)[nH]c1=O | 5.86% [at 42.5 µM] | 
COCC(O)CO (stereo not given) | -0.771% | 
COc1cccc(OC)c1C(=O)N[C@@H]1C(=O)N2[C@@H]1SC(C)(C)[C@@H]2C(=O)O | 7.31% [at 42.5 µM] | 
CCC/C=C/CO | 7.84% | 
CC(=O)CC(C)=O | 17.2% | 
O=C(c1ccc(Cl)cc1)c1ccc(Cl)cc1 | -19.4% | 

Structure (SMILES) | activation | Potency
CCCC[C@H]1CN(CC2CCOCC2)C(=O)OC12CCN(C1(C)CCN(C(=O)c3c(C)ncnc3C)CC1)CC2 | -11.5% | 
Cc1ccccc1OCC1CO1 (stereo not given) | 36.5% | 
CCCCC(C)C(=O)O (stereo not given) | 11.1% | 
CC(O)CCCCn1c(=O)c2c(ncn2C)n(C)c1=O (stereo not given) | 8.28% [at 42.5 µM] | 
CC(=O)NC(Cc1ccccc1)C(=O)O (stereo not given) | 23.9% [at 42.5 µM] | 
Cc1ccc(C(C)(C)C)cc1 | -19.5% | 
COC(=O)c1ccccc1C(=O)O | 8.55% | 
CCOC(=O)c1ccc(O)c(O)c1 | 3.45% [at 42.5 µM] | 
CCCCCCCCC1CCC(=O)O1 (stereo not given) | 1.43% | 
O=C1OC2(c3ccc(O)cc3Oc3cc(O)ccc32)c2ccccc21 | -2.69% [at 42.5 µM] | 
COc1ccc(NC(C)=O)cc1 | 4.23% | 
CCc1ccccc1O | 18.3% | 
C=COCCOCCOCCOC=C | -0.0887% | 
CCCCOCCOCCOCCCC | 4.88% | 
COCCCOc1cc(C[C@@H](C[C@H](N)[C@@H](O)C[C@H](C(=O)NCC(C)(C)C(N)=O)C(C)C)C(C)C)ccc1OC | -9.24% [at 42.5 µM] | 
c1ccc2c(c1)Oc1ccccc1S2 |  | inactive
CCCCCCCCOCCC#N | -0.391% | 
c1ccc(CCc2ccccc2)cc1 | 4.13% | 
Cc1cccc(N(C)C)c1 | -0.641% | 
CCCC(O)C(O)CO (stereo not given) | 8.13% | 
